According to PubChem BioAssay (Tox21):
Values without a mark were called inactive. Inconclusive results are not listed. Entries that show only a call come without a potency. The source made the active and inactive calls. Unless noted, calls follow the shape of the dose curve; as a rule, active = well fitted curve in the direction sought with a large enough effect in the repeat runs; inconclusive = weak or mixed curves; inactive = no such curve, though single readings can be large; an effect the other way counts as inactive or inconclusive.

Tests used:
[1] = qHTS assay for small molecule agonists of the p53 signaling pathway (AID 651631; calls by dose curve; also: nearly all actives have a fitted effect of over 15% in size; also: potency is read from the fitted curve at half-maximal effect)
Method in brief: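 Fluorescence intensity from cleaved LiveBLAzer B/G substrate (2 h, room temperature) served as the signal. Beforehand, HCT-116 reporter cells bearing p53 response elements were treated 16 h at 37 °C with DMSO-dissolved compounds.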

[2] = qHTS assay for small molecules that induce genotoxicity in human embryonic kidney cells expressing luciferase-tagged ATAD5 (AID 651632); also: nearly all actives have a fitted effect of over 15% in size
Method in brief: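 Reporter cells (HEK293T) express luciferase-tagged ATAD5, a protein that accumulates after DNA damage. Treat 16 hr at 37C/5% CO2, add Amplite, wait 30 min at RT, and read luminescence.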

[3] = qHTS assay for small molecule agonists of the p53 signaling pathway - cell viability (AID 651633; calls by dose curve;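 also: p53RE-bla HCT reporter cells with a stable beta-lactamase p53 reporter; series mostly up to about 83 µM; nearly all actives have a fitted effect of over 30% in size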)
Method in brief: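 p53RE-bla cells were treated with compound for 16 hours at 37 C. Cytotoxicity was then measured as CellTiter-Glo luminescence after 30 min at room temperature.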

[4] = qHTS assay for small molecules that induce genotoxicity in human embryonic kidney cells expressing luciferase-tagged ATAD5 - cell viability (AID 651634; calls by dose curve; also: nearly all actives have a fitted effect of over 25% in size)
Method in brief: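 Seeding of 2,000 HEK293T ATAD5-luciferase cells per well preceded pin-tool compound transfer. Plates sat 15.5 hr at 37C under 5% CO2, then fluorescence was read after 30 min with CellTiter-Fluor.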

[5] = qHTS assay for small molecule disruptors of the mitochondrial membrane potential - cell viability (AID 720634; calls by dose curve;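 also: human HepG2 liver cancer cells; series mostly up to about 83 µM; nearly all actives have a fitted effect of over 20% in size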)
Method in brief: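 Measuring cytotoxicity alongside mitochondrial potential, the screen quantified ATP by luminescence in HepG2 cells after 1 hr compound incubation and a 30 min room-temperature CellTiter-Glo step.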

[6] = qHTS assay for small molecule disruptors of the mitochondrial membrane potential (AID 720635); also: potency is read from the fitted curve at half-maximal effect
Method in brief: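 HepG2 cells exposed to compound 1 hr at 37C, then Mito-MPS dye 30 min. Ratio read of aggregate (540/590 nm) versus monomer (490/535 nm) fluorescence.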

[7] = qHTS assay to test for compound auto fluorescence at 590 nm (red) in HepG2 cells (AID 720674)
Method in brief: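 HepG2 cells, 2,000 per well in MEM with 10% FBS, attached overnight at 37 C, then got 23 nL compound or DMSO. After 1 hr at 37 C, 5% CO2, red fluorescence was read at 540/590 nm against Rose Bengal sodium as reference.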

[8] = qHTS assay to test for compound auto fluorescence at 535 nm (green) in HepG2 cells (AID 720675)
[9] = qHTS assay to test for compound auto fluorescence at 460 nm (blue) in HEK293 cells (AID 720678)
Method in brief: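 After cell attachment (4-5 hr, 37C), compounds were pinned onto HEK293 monolayers in 10% dialyzed FBS medium. The blue channel (405/460 nm) was read following overnight culture. Equivalency was calculated against triamterene.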

[10] = qHTS assay to test for compound auto fluorescence at 590 nm (red) in HEK293 cells (AID 720679)
Method in brief: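 Plates of HEK293 cells (10% dialyzed FBS) are treated with 23 nL compound or DMSO vehicle after a 4-5 hr attachment period, incubated overnight at 37C, and read for red fluorescence at 540/590nm.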

| Structure (SMILES) | Potency [1] | Potency [2] | Potency [3] | Potency [4] | Potency [5] | Potency [6] | outcome [7] | outcome [8] | Potency [9] | outcome [10] | fluorescence, relative to Rose Bengal [7] | fluorescence, % of fluorescein control [8] | fluorescence, % of triamterene [9] | fluorescence, % of fluorescent control [10] |
| --- | --- | --- | --- | --- | --- | --- | --- | --- | --- | --- | --- | --- | --- | --- |
| CO[C@H]1O[C@H](CO)[C@@H](O)[C@H](O)[C@H]1O | inactive | inactive | inactive | inactive | inactive | inactive | inactive | inactive | inactive | inactive | – | – | – | – |
| O=C(Nc1ccc([N+](=O)[O-])cc1)Nc1ccc([N+](=O)[O-])cc1 | inactive | inactive | inactive | inactive | inactive | 0.422 µM (active) | inactive | inactive | inactive | inactive | – | – | – | – |
| CN1C(=O)CC(C)(c2ccccc2)C1=O (stereo not drawn) | inactive | inactive | inactive | inactive | inactive | inactive | inactive | inactive | inactive | inactive | – | – | – | – |
| C[Si]1(C)O[Si](C)(C)O[Si](C)(C)O1 | inactive | inactive | inactive | inactive | inactive | inactive | inactive | inactive | inactive | inactive | – | – | – | – |
| CCCCCCCCCCCC[N+](C)(C)CC(=O)[O-] | inactive | inactive | inactive | inactive | inactive | inactive | inactive | inactive | inactive | inactive | – | – | – | – |
| CCCCCC=CCC=CCCCCCCCC(=O)OCC | inactive | inactive | inactive | inactive | inactive | inactive | inactive | inactive | inactive | inactive | – | – | – | – |
| CC(=O)Oc1ccc(C(=C2CCCCC2)c2ccc(OC(C)=O)cc2)cc1 | inactive | inactive | inactive | inactive | inactive | inactive | inactive | inactive | inactive | inactive | – | – | – | – |
| CC1(C)C2=CCCC(C)(C)[C@]23CC[C@H]1C3 | inactive | inactive | inactive | inactive | inactive | inactive | inactive | inactive | inactive | – | – | – | – | – |
| COc1ccc(C(=O)c2cccc(O)c2)c(OC)c1 | inactive | inactive | inactive | inactive | inactive | 30.6 µM (active) | inactive | inactive | inactive | inactive | – | – | – | – |
| CCC(C)(O)CCC=C(C)C (stereo not drawn) | inactive | inactive | inactive | inactive | inactive | inactive | inactive | inactive | inactive | inactive | – | – | – | – |
| CCCCCCCCSCCO | inactive | inactive | inactive | inactive | inactive | 24.3 µM (active) | inactive | inactive | inactive | inactive | – | – | – | – |
| CCCCCCCCCCCC[N+](C)(C)CCCS(=O)(=O)[O-] | inactive | inactive | inactive | inactive | inactive | inactive | inactive | inactive | inactive | inactive | – | – | – | – |
| CCC(=O)Oc1ccc(/C(CC)=C(\CC)c2ccc(OC(=O)CC)cc2)cc1 | 15.4 µM (active) | inactive | inactive | inactive | inactive | 8.63 µM (active) | inactive | inactive | inactive | inactive | – | – | – | – |
| CN1CCCN=C1/C=C/c1cccs1 | inactive | inactive | inactive | inactive | inactive | inactive | inactive | inactive | inactive | inactive | – | – | – | – |
| O=C(O)c1cccc(O)c1 | inactive | inactive | inactive | inactive | inactive | inactive | inactive | inactive | inactive | inactive | – | – | – | – |
| C=C(C)C(=O)OCCOC(=O)CC(C)=O | inactive | inactive | inactive | inactive | inactive | inactive | inactive | inactive | inactive | inactive | – | – | – | – |
| N#C/C(=C1\SCC(c2ccccc2Cl)S1)n1ccnc1 (stereo not drawn) | inactive | inactive | inactive | inactive | inactive | inactive | inactive | inactive | inactive | inactive | – | – | – | – |
| CC(=O)Nc1ccccc1C | inactive | inactive | inactive | inactive | inactive | inactive | inactive | inactive | inactive | inactive | – | – | – | – |
| NCC1CCCC(CN)C1 (stereo not drawn) | inactive | inactive | inactive | inactive | inactive | inactive | inactive | inactive | inactive | inactive | – | – | – | – |
| CCC(C(=O)OCCOCCN(CC)CC)c1ccccc1 (stereo not drawn) | inactive | inactive | inactive | inactive | inactive | inactive | inactive | inactive | inactive | – | – | – | – | – |
| O=C(OCCOCCO)c1ccccc1Nc1cccc(C(F)(F)F)c1 | inactive | inactive | inactive | inactive | inactive | inactive | – | – | – | – | -0.199% [at 18.6 µM] | 0.199% [at 18.6 µM] | -0.0212% [at 18.6 µM] | 0.0507% [at 18.6 µM] |
| CCCOC(=O)c1ccc(C(=O)OCCC)nc1 | inactive | inactive | inactive | inactive | inactive | inactive | inactive | inactive | inactive | inactive | – | – | – | – |
